Data on 60 sequences can be found in the supplement of paper PMC10338343.

± gives the standard deviation.

In assay [1] the test system is MILI (PIWIL2) piRISC loaded with piRNA #1 (26 nt). The experiment in a line: pre-steady-state target cleavage rate (min^-1); guide: piRNA #1 5'p-UGAGGUAGUAGGUUGUAUAGUAUCCA; higher = faster piRNA-guided slicing of the target. The following applies: auxiliary factor: 500 nM mouse GTSF1. Summed up: (§1)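 Three pooled Cleave-'n-Seq trials supplied the data, with k3 capped at 0.0001 min^-1. In each, […] transcribed, DNA-blocked target RNA library and 1 nM active affinity-purified piRISC with one synthetic guide reacted in HEPES–potassium acetate buffer at 33 °C for 0–8 or 0–960 min, with or without 500 nM GTSF1 partner protein. Uncleaved targets were sequenced and normalised to depth and to weakly complementary targets. A burst-and-steady-state fit provided the pre-steady-state cleavage rate.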

Assay [2] relates to EfPiwi piRISC loaded with piRNA #1 (26 nt). The experiment in a line: pre-steady-state target cleavage rate (min^-1); auxiliary factor: 500 nM Ephydatia muelleri Gtsf1; guide: piRNA #1 5'p-UGAGGUAGUAGGUUGUAUAGUAUCCA; MIWI and MILI are mouse PIWI proteins and EfPiwi is from a freshwater sponge; tags in brackets are library labels; higher = faster piRNA-guided slicing of the target. In outline: as §1

Turning to GGAGAGGAUACUAUACAAGCUACUACCACA, the “pre-steady-state target cleavage rate” value in assay [1] was determined as 0.243 ± 0.019; in assay [2], 0.00317 ± 0.0019.
On to GGAGUGGAUACUAUACAACCUACUAACCUCA, for which the “pre-steady-state target cleavage rate” value in assay [1] stood at 0.133 ± 0.014; in assay [2], 0.00634 ± 0.0027.
For GGAGUGGAUAGUAUACAACCUACAACCUCA, the entries for the “pre-steady-state target cleavage rate” value in assay [1] and in assay [2] were 0.0845 ± 0.011 and 0.00254 ± 0.0017, respectively.
The like results for GGAGACGAUACUAUACACCUACUACCUCA were, in that order, 0.0294 ± 0.0067 and 0.0134 ± 0.0055.
Turning to GGAGAGGAUAGUAUACAACCUACUACGUCA, the “pre-steady-state target cleavage rate” value in assay [1] was found to be 0.0614 ± 0.0098; in assay [2] it was 0.0031 ± 0.0021.
On to GGAGAGAAUACUAUACAACCUACUACCUCA, for which the “pre-steady-state target cleavage rate” value turned out to be 0.177 ± 0.01 in assay [1] and 0.0106 ± 0.0053 in assay [2].
As to GGAGACCAUACUACUACAACCUACUACCUCA, the “pre-steady-state target cleavage rate” value in assay [1] came out at 0.137 ± 0.015; in assay [2], 0.0205 ± 0.0057.
In the case of GGAGACCUAUGUAUUCAACCUACUACCACA, the “pre-steady-state target cleavage rate” value was 0.0995 ± 0.016 in assay [1] and less than 0.0001 in assay [2].
As to GGAGACCUAACUAUACAUCCUACUACCUCA, the “pre-steady-state target cleavage rate” value in assay [1] was determined as 0.239 ± 0.028; in assay [2], 0.00745 ± 0.0028.
Regarding GGAGACCUAACUAUACGACCUACUACCUCA, the “pre-steady-state target cleavage rate” value in assay [1] worked out at 0.0254 ± 0.011; in assay [2] it was 0.00758 ± 0.0045.
For the sequence GGAGACCUUACUAUACAAGCUACUACCUGA, the “pre-steady-state target cleavage rate” value in assay [1] was determined as 0.158 ± 0.021; in assay [2], 0.00346 ± 0.003.
With GGAGUGCAUACAAUACAACCUACUACCUCA, the “pre-steady-state target cleavage rate” value is 0.186 ± 0.013 in assay [1] and 0.0102 ± 0.0044 in assay [2].
Turning to GGAGACCUAUCUAUACAACCUACUACCUA, the “pre-steady-state target cleavage rate” value in assay [1] amounted to 0.0666 ± 0.0086; in assay [2], 0.00487 ± 0.0042.
For GGAGACGAUACUAAUCAACCUACUACCUCA, the figures for the “pre-steady-state target cleavage rate” value in assay [1] and in assay [2] were 0.182 ± 0.015 and 0.0059 ± 0.0033, respectively.
Consider GGAGACCAUACUAUACAACCUACUGACCUCA, for which the “pre-steady-state target cleavage rate” value in assay [1] stood at 0.0765 ± 0.017; in assay [2], 0.0102 ± 0.0061.
Consider GGAGAGCAUAGUAUACAACCUACUACCUCA, for which the “pre-steady-state target cleavage rate” value stood at 0.0921 ± 0.0087 in assay [1] and 0.0077 ± 0.0045 in assay [2].
For GGAGACGAUACAAUACUACCUACUACCUCA, the figures for the “pre-steady-state target cleavage rate” value in assay [1] and in assay [2] were 0.201 ± 0.017 and 0.00238 ± 0.0021, respectively.
In the case of GGAGACCAUACUAUACAACGUACUACCUCA, the “pre-steady-state target cleavage rate” value in assay [1] turned out to be 0.0191 ± 0.0046; in assay [2], 0.00482 ± 0.0015.
The like results for GGAGACCUUACUAUACAACCUACUACCAGA were, in that order, 0.107 ± 0.017 and 0.00482 ± 0.0036.
Turning to GGAGACCUAUCUAUACAACCUACUAUCUCA, the “pre-steady-state target cleavage rate” value was found to be 0.0794 ± 0.013 in assay [1] and 0.00591 ± 0.004 in assay [2].
For GGAGACGUUACUAUACAACCUACUACCUGA, in that order: 0.102 ± 0.016 and 0.00573 ± 0.0022.
For the sequence GGAGACGAUACUAAACAAGCUACUACCUCA, the figures for the “pre-steady-state target cleavage rate” value in assay [1] and in assay [2] were 0.268 ± 0.016 and 0.00331 ± 0.0031, respectively.
As for GGAGAGGAUACUAUACAACCUUCUACCUCA, the entries for the “pre-steady-state target cleavage rate” value in assay [1] and in assay [2] were 0.0114 ± 0.0024 and 0.00778 ± 0.0039, respectively.
Consider GGAGUGGAUACUAUACAACGUACUACCUCA, for which the “pre-steady-state target cleavage rate” value in assay [1] was found to be 0.0277 ± 0.0034; in assay [2], 0.00682 ± 0.0022.
For GGAGUGGAUACUAUACAUCCUUCUACCUCA, the “pre-steady-state target cleavage rate” value stood at 0.0293 ± 0.0033 in assay [1] and 0.00476 ± 0.0022 in assay [2].
For the sequence GGAGACGAUACUAUAGAAGCUACUACCUCA, the “pre-steady-state target cleavage rate” value in assay [1] amounted to 0.16 ± 0.014; in assay [2], 0.00294 ± 0.0013.
In the case of GGAGUGGAUACUCAUACAACCUACUACCUCA, the “pre-steady-state target cleavage rate” value was 0.161 ± 0.012 in assay [1] and 0.0153 ± 0.0069 in assay [2].
Consider GGAGAGGAUACGUAUACAACCUACUACCUCA, for which the entries for the “pre-steady-state target cleavage rate” value in assay [1] and in assay [2] were 0.0772 ± 0.011 and 0.0803 ± 0.032, respectively.
Turning to GGAGACGAUACUAUACAACGUACAACCUCA, the “pre-steady-state target cleavage rate” value in assay [1] was found to be 0.0345 ± 0.0071; in assay [2], 0.00279 ± 0.0018.
Turning to GGAGACCUAUGUGAUACAACCUACUACCUCA, the “pre-steady-state target cleavage rate” value is 0.0354 ± 0.0073 in assay [1] and 0.0129 ± 0.0064 in assay [2].
In the case of GGAGACCUAACUAUCCAACCUACUACCUCA, the “pre-steady-state target cleavage rate” value in assay [1] worked out at 0.208 ± 0.038; in assay [2], 0.00727 ± 0.004.
Take GGAGACGAUACUAUUCAACCUACUACCUCA: the “pre-steady-state target cleavage rate” value in assay [1] came out at 0.202 ± 0.013; in assay [2] it was 0.00923 ± 0.0038.
On to GGAGACCUAACUAUACAACCUACUACCUGA, for which the “pre-steady-state target cleavage rate” value in assay [1] came to 0.108 ± 0.03; in assay [2], 0.00393 ± 0.002.
GGAGACCUAACUAUUACAACCUACUACCUCA: the “pre-steady-state target cleavage rate” value in assay [1] came to 0.099 ± 0.023; in assay [2] it was 0.0205 ± 0.0091.
On to GGAGACGAUACUAUUCAAGCUACUACCUCA, for which the “pre-steady-state target cleavage rate” value in assay [1] worked out at 0.23 ± 0.015; in assay [2], 0.00454 ± 0.002.
Regarding GGAGACCAUACUAUACAACCUCCUACCUCA, the “pre-steady-state target cleavage rate” value in assay [1] came to 0.0492 ± 0.0088; in assay [2], 0.00434 ± 0.0015.
With GGAGACGAUACUAUACAACCUACUACGUGA, the “pre-steady-state target cleavage rate” value in assay [1] is 0.0822 ± 0.021; in assay [2], 0.00515 ± 0.0026.
As for GGAGACGAAUACUAUACAACCUACUACCUCA, the “pre-steady-state target cleavage rate” value came out at 0.178 ± 0.015 in assay [1] and 0.0529 ± 0.018 in assay [2].
Consider GGAGACCAUACUAUACAACAUACUACCUCA, for which the “pre-steady-state target cleavage rate” value in assay [1] amounted to 0.0769 ± 0.0092; in assay [2], 0.00326 ± 0.0021.
As to GGAGACGAUACUAUACAACCUACUACGUCA, the “pre-steady-state target cleavage rate” value stood at 0.081 ± 0.012 in assay [1] and 0.00658 ± 0.002 in assay [2].
Take GGAGAGGUUACUAAACAACCUACUACCUCA: the “pre-steady-state target cleavage rate” value was 0.142 ± 0.013 in assay [1] and 0.00353 ± 0.0034 in assay [2].
For GGAGACGAUACUAUACAACCUACUCCCUCA, in that order: 0.106 ± 0.017 and 0.00312 ± 0.00092.
GGAGACGAUACUAUACAACCACUACCUCA: the “pre-steady-state target cleavage rate” value in assay [1] came to 0.00914 ± 0.0038; in assay [2], 0.00795 ± 0.0036.
With GGAGUGGAUACUAUACAACCUACUACUUCA, the figures for the “pre-steady-state target cleavage rate” value in assay [1] and in assay [2] were 0.103 ± 0.0082 and 0.104 ± 0.042, respectively.
For GGAGACCUUACUAUCACAACCUACUACCUCA, the “pre-steady-state target cleavage rate” value amounted to 0.143 ± 0.016 in assay [1] and 0.00983 ± 0.0039 in assay [2].
In the case of GGAGUGGAAACUAUACAACCUAGUACCUCA, the “pre-steady-state target cleavage rate” value in assay [1] was determined as 0.055 ± 0.021; in assay [2], 0.00276 ± 0.0018.
GGAGAGGAUGACUAUACAACCUACUACCUCA: the results for the “pre-steady-state target cleavage rate” value in assay [1] and in assay [2] were 0.0775 ± 0.015 and 0.01 ± 0.006, respectively.
The like results for GGAGACCUAUCUAAACAACCUACUACCUCA were, in that order, 0.0794 ± 0.014 and 0.00381 ± 0.0037.
For the sequence GGAGACGAUACUUUACAACCUACUACCUGA, the “pre-steady-state target cleavage rate” value was found to be 0.117 ± 0.021 in assay [1] and 0.00356 ± 0.0024 in assay [2].
The like results for GGAGAGGAAACUAUACAACCUACUACCACA were, in that order, 0.155 ± 0.03 and 0.00262 ± 0.0018.
The like results for GGAGAGCAUACUAUACAACGUACUACCUCA were, in that order, 0.0213 ± 0.003 and 0.00394 ± 0.0014.
Regarding GGAGACCAUUCAAUACAACCUACUACCUCA, the “pre-steady-state target cleavage rate” value in assay [1] stood at 0.0561 ± 0.0083; in assay [2], 0.0119 ± 0.0054.
For GGAGACGAUACUAUACAACCUACUAACCUCA, in that order: 0.194 ± 0.02 and 0.0059 ± 0.0019.
GGAGACCAUACUAUUCAACCUACUACCUCA: the results for the “pre-steady-state target cleavage rate” value in assay [1] and in assay [2] were 0.189 ± 0.016 and 0.0056 ± 0.0032, respectively.
The like results for GGAGACCUUACUAGUACAACCUACUACCUCA were, in that order, 0.0945 ± 0.0095 and 0.00695 ± 0.0046.
For GGAGACGAAACAAUACAACCUACUACCUCA, in that order: 0.167 ± 0.026 and 0.00789 ± 0.0038.
In the case of GGAGACCUAUCGAUACAACCUACUACCUCA, the “pre-steady-state target cleavage rate” value was 0.0869 ± 0.014 in assay [1] and 0.0102 ± 0.0056 in assay [2].
Regarding GGAGACCAGACUAUACAACCUACUACCUCA, the “pre-steady-state target cleavage rate” value in assay [1] is 0.193 ± 0.06; in assay [2] it was 0.00856 ± 0.0055.
Consider GGAGAGGAUACUAUACAAACCUACUACCUCA, for which the “pre-steady-state target cleavage rate” value in assay [1] worked out at 0.00683 ± 0.0028; in assay [2], 0.0671 ± 0.028.
GGAGACGAUACAAUACAACCUUCUACCUCA: the entries for the “pre-steady-state target cleavage rate” value in assay [1] and in assay [2] were 0.0137 ± 0.0038 and 0.00327 ± 0.0022, respectively.
